# Hits are enriched below; roughly 11% of the tested compounds scored in any of these assays.
# hNpr1 antagonist: antagonists of human natriuretic peptide receptor Npr1 | AID 1347048 | actives 1.6% (n = 76,000) | P16066 | Potency, µM (doses to about 46.3 µM), for inactives: top-dose activity change, negative = inhibition, actives largely listed as inhibitors | HEK293 hNpr1 GloSensor cGMP, ANP-stimulated luminescence; calls by dose curve; note: nearly all actives have a fitted effect of over 60% in size
# Target sequence (P16066 whole entry, looked up): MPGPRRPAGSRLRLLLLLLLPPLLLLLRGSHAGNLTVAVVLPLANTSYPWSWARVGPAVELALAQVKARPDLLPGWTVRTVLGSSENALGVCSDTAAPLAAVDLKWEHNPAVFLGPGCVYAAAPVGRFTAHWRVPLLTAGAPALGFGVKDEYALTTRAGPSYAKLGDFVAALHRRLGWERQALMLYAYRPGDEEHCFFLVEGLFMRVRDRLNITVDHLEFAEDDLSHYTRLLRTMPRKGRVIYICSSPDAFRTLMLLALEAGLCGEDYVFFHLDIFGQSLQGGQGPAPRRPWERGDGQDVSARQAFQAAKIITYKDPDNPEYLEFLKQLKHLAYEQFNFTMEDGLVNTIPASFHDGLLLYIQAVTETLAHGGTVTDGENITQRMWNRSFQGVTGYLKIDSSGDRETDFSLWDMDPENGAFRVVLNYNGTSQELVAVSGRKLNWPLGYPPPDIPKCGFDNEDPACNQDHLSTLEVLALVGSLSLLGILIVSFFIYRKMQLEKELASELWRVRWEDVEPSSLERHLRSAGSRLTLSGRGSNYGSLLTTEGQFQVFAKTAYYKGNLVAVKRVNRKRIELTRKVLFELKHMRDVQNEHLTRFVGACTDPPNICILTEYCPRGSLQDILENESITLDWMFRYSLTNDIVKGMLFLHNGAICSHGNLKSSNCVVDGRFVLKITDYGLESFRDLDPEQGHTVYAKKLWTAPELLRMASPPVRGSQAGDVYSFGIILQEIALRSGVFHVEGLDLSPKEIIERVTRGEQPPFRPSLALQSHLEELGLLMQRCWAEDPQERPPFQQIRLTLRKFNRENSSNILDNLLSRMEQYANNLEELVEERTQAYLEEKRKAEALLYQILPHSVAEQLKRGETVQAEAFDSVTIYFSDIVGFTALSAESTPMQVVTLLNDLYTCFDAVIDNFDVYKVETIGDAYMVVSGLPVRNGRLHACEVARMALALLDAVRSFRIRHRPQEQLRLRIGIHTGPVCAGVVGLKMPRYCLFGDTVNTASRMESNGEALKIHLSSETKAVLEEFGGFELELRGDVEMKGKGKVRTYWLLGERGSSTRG
#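 HEK293 cells stably expressing human Npr1 and cGMP GloSensor pGS-40F, loaded 2 h with 2% GloSensor reagent, given compound 30 min at room temperature. Luminescence read before and 20 min after 0.1 nM hNppA.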
# HEK cytotox: kills HEK 293 cells; Potency, µM (highest dose often 115 µM), inactives show at the highest dose activity change, negative = cytotoxicity, hits mostly inhibitors; HEK 293 viability, ATP luminescence (CellTiter-Glo), 48-72 h; AID 1345083; actives 6.6% (n = 94,000); note: nearly all actives have a fitted effect of over 60% in size
#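 HEK 293 seeded at 250 cells/well receive compound via pintool. After 48 or 72 hr at 37 degree Celsius, 5% CO2 and 95% humidity, CellTiter-Glo is dispensed and luminescence read following 10 min at room temperature.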
# 3T3 cytotox: kills NIH 3T3 cells | NIH 3T3 viability, CellTiter-Glo ATP luminescence, 48-72 h | Potency, µM (doses to about 96.7 µM), without a hit: at the top dose activity change, negative = cytotoxicity, actives largely listed as inhibitors | actives 4.3% (n = 94,000) | AID 1345082; note: nearly all actives have a fitted effect of over 55% in size
#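 First NIH 3T3 cells are plated at 400 cells/well; next compound is pinned in; then plates incubate 48 or 72 hr at 37 °C; finally CellTiter-Glo is added and luminescence read after 10 min.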
# FLuc inh: inhibitors of firefly (Photinus pyralis) luciferase. P08659. purified P. pyralis luciferase, luminescence, biochemical. Potency, µM (doses to about 115 µM), usual class: inhibitors. actives 2.5% (n = 76,000). AID 1347043; note: nearly all actives have a fitted effect of over 65% in size
#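 Inhibitors were tested against purified firefly luciferase in a biochemical, low-substrate format (both substrates at 10uM) and luminescence measured with a CCD imager.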
# * = called active by the depositor; i = inactive; ? = inconclusive; . = no result given; [ ] = another dose, or the depositor's remark. Unless noted, calls come from the whole dose curve; as a rule, active = well fitted curve in the direction sought with a large enough effect; inconclusive = small, poorly fitted or top-dose-only effect, or another doubt; inactive = no such curve, though single readings can be large; an effect the other way counts as inactive or inconclusive. % is set by controls: 0 for no effect and ±100 for the full control effect; potency is the fitted concentration of half-maximal effect.
SMILES,hNpr1 antagonist,HEK cytotox,3T3 cytotox,FLuc inh
COc1ccc(CNC(=O)C2CCCN2Cc2cccc(-c3ccc(C)c(Cl)c3)c2)cc1 (centres undefined),.,35µM*,32µM*,.
CS(=O)(=O)c1ccc(CNC[C@H]2COCc3nc4cc(F)ccc4n32)cc1,-29%[70.6 µM],?,?,i
Cc1ccc(NS(=O)(=O)c2ccccc2)c(=O)n1CC(=O)NC(C)c1ccccc1 (centres undefined),1%,1%,-8%,i
Clc1ccc(C2Cn3nnc(-c4noc(COc5ccccc5)n4)c3CO2)cc1 (centres undefined),0%,?,-9%,i
COc1ccc(-c2noc([C@@H]3C[C@@H](O)CN3C3CCN(C)CC3)n2)cc1,7%[70.6 µM],-23%[172 µM],-10%[174 µM],71µM*
CC(=O)N1CCC(N2C[C@H](O)C[C@H]2c2nc(-c3ccc4c(c3)OCO4)no2)CC1,-5%[70.6 µM],-19%[172 µM],-18%[174 µM],i
C=CCN1C[C@H]2COc3ccccc3[C@H]2N(C(=O)CC(C)(C)C)CCC1=O,.,-11%,?,.
O=C1Nc2ccccc2CN(Cc2ccc(Cl)cc2)C12CCNC2 (centres undefined),.,50µM*,?,.
CN1CCN(Cc2nnc(C(=O)N3CCC[C@@H]3c3ccc(Br)cc3)n2Cc2ccccc2)CC1,-14%,?,?,i
O=C(C1CCCC1)N1CC2(CCN(Cc3c[nH]c4ccccc34)CC2)Cc2ccccc21,.,20µM*,13µM*,.
O=C(N[C@H]1CO[C@H]2[C@@H]1OC[C@H]2OCc1ccccc1)c1ccc(C(F)(F)F)cc1,?,79µM*,-29%[174 µM],?
CCCCn1c(=O)c(C(=O)NCc2cccc(Cl)c2)nc2cccnc21,.,?,35µM*,.
O=C1CCCCN1CCNc1ccc(-c2nc(-c3ccccc3F)no2)cn1,-29%,?,?,14µM*
O=C(Cc1ccccc1)NC1CCCc2c1[nH]c1ccccc21 (centres undefined),-1%,?,22µM*,i
COc1ccc2cc(C3CN(C(=O)c4ccc(C)cc4OC)CCO3)ccc2c1 (centres undefined),?,22µM*,45µM*,22µM*
O=C(Nc1ccccc1)O[C@@H]1CO[C@H]2[C@@H]1OC[C@@H]2NCc1ccccc1,0%[70.6 µM],?,?,i
O=C(c1cccs1)N1CCCC(n2cc(-c3nc(-c4ccccc4)no3)nn2)C1 (centres undefined),?,?,?,35µM*
COC(=O)[C@@H]1CCCN1c1ccc(-c2nc(-c3ccccc3F)no2)cn1,14µM*,40µM*,?,?
COc1ccc(NC(=O)C[C@@H]2C[C@@H](C(C)C)[C@H](CC#N)C=C2C)cn1,-1%[70.6 µM],89µM*,79µM*,i
O=C1N(CCc2ccccc2)CCOC12CCN(Cc1ccc(F)c(Cl)c1)CC2,?,79µM*,45µM*,i
O=C(CNC(=O)c1ccc(-c2cnc3ccccc3c2)cc1)NC1CCCCC1,.,i,-18%,.
Cc1ccc(C(=O)NCCn2cccc2-c2nc(-c3ccccc3)no2)cc1,-2%,-1%,-16%,0.89µM*
CC1(NC(=O)C2CC2)CN(Cc2nc(-c3ccc(Oc4ccccc4)cc3)cs2)C1,8.9µM*,35µM*,?,?
O=C(c1ccco1)N1CCC(n2cc(-c3nc(-c4ccccc4)no3)nn2)C1 (centres undefined),-27%,?,?,35µM*
Cc1noc([C@@H]2Cc3nc[nH]c3CN2C(=O)Nc2ccccc2)n1,-1%[70.6 µM],-12%[172 µM],-12%[174 µM],i
SMILES,hNpr1 antagonist,HEK cytotox,3T3 cytotox,FLuc inh
O=C(CNC(=O)c1cccc(-c2ccc(C(F)(F)F)cc2)c1)NCc1ccccc1F,.,22µM*,?,.
COCC(=O)N1CCCC(C(=O)N2CCCC(c3nc4ccncc4[nH]3)C2)C1 (centres undefined),.,2%,-2%,.
CCOC(=O)CC(=O)N1CCC(=O)N(CC(=O)OCC)c2ccccc2C(OC)C1 (centres undefined),.,?,-22%[46.1 µM],.
CC1C=CC(C)N1c1ncnc2c1CN(C1CCNCC1)C(=O)CN2C (centres undefined),.,-13%,-10%,.
O=C(NCC(F)(F)F)C1CCN(c2nccc(Nc3ccccc3F)n2)CC1,.,?,-32%,.
O=c1n(-c2ccc([N+](=O)[O-])cc2)nc2n1CCN(Cc1ccsc1)C2,-25%[70.6 µM],40µM*,?,?
CCN(C(=O)CN1C(=O)NC(c2ccccc2Cl)C2=C1COC2=O)c1cccc(C)c1 (centres undefined),3%,?,?,i
CN(C)c1ccc(CN2CC(N3CCc4ccccc43)C2)cc1,-6%[70.6 µM],89µM*,89µM*,i
C#CCNC(=O)c1cc(C(C)(C)C)c2cccn2n1,.,-30%[172 µM],-16%[138 µM],.
O=C(c1ccccc1Cl)N1CCC(C(=O)N2CCCC(c3nc4ccncc4[nH]3)C2)CC1 (centres undefined),.,2%,-27%,.
Cc1noc(C)c1-c1cc2cc(CN(C)C)oc2c(N2CCN(c3ccccn3)CC2)n1,-2%[70.6 µM],45µM*,35µM*,i
O=C1COCC2(CN(Cc3ccc4c(c3)CCO4)C2)CN1Cc1ccccc1,-16%[70.6 µM],?,-9%[138 µM],i
COc1ccc(-c2cc(N3CCN(C(=O)c4cc5ccccc5[nH]4)CC3)n[nH]2)cc1,-28%,28µM*,20µM*,?
CN(C)C(=O)c1ccc(OC2CCN(C(=O)c3cccs3)CC2)nc1,-4%,?,-33%,i
COc1ccccc1-c1[nH]nc2ncc(-c3ccccc3C)nc12,-17%[70.6 µM],50µM*,50µM*,i
N#Cc1ccc(CN2C3CCC2CN(C(=O)c2ccncc2)C3)cc1,-7%[70.6 µM],?,?,i
COc1ccc(CC(=O)N2[C@@H](c3ccco3)[C@@H](C(=O)O)C[C@]23CCCCN(C)C3=O)cc1,.,-15%,?,.
CC(C)NC(=O)c1coc(COc2ccc3c(c2)C(c2cccc(F)c2)N(C(=O)C2CC2)CC3)n1 (centres undefined),-13%,?,22µM*,i
O=S(=O)(NC[C@H]1Cn2c(-c3ccc(F)cc3)cnc2CO1)c1ccc(Cl)cc1,?,100µM*,?,i
Cc1cccc(OCC(=O)c2ccc3c(c2)N(CC(=O)N(C)Cc2ccccc2)C(=O)CO3)c1,-1%,22µM*,?,i
O=C(Nc1cccc2ccccc12)O[C@@H]1CO[C@H]2[C@@H]1OC[C@@H]2NC(=S)Nc1ccc(Cl)cc1,-5%,40µM*,?,i
O=S(=O)(NC[C@H]1COCc2nc3cccnc3n21)c1ccc(Cl)cc1,?,?,-23%[138 µM],i
O=c1n(-c2ccc(Cl)cc2)nc2n1CCN(Cc1ccc(F)cc1)C2,.,40µM*,28µM*,.
CC1=C[C@@H](CN2CCN(c3ncccn3)CC2)[C@H](C(C)C)C[C@H]1Cc1nnc(-c2ccc(N(C)C)cc2)o1,-20%,28µM*,?,i
COCCC(=O)N1CCCC(n2c(C)cnc2C2CC2)C1 (centres undefined),.,-1%,-1%,.
